These results are taken from ChEMBL document CHEMBL1961873, “Compounds: GSK PKIS; Assays: Nanosyn kinase panel” (2012).

For test [1], the target named is T1, Mitogen-activated protein kinase 12 (Homo sapiens) (UniProt P53778).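 Further: values are averaged p38gamma kinase inhibition readings, compounds tested at 1 µM.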
T1 sequence (whole entry): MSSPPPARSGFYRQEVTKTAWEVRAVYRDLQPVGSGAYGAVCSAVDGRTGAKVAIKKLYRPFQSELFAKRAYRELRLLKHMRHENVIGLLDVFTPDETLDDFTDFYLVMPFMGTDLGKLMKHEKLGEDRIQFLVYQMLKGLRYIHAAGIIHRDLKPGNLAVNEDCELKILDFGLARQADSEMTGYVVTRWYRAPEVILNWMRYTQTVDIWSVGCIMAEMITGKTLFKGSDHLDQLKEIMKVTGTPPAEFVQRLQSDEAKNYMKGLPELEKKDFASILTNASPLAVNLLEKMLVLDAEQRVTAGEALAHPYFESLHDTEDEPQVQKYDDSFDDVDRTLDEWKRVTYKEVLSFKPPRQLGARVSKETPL
The conditions noted are these: at 1 µM.

Test [2] has as its target SRSF protein kinase 1 (Homo sapiens) (UniProt Q96SB4). The conditions noted are these: at 0.1 µM.
The target is the same in test [3]. The conditions noted are these: at 1 µM.
In test [4] the target is Phosphatidylinositol 4,5-bisphosphate 3-kinase catalytic subunit alpha isoform (Homo sapiens) (UniProt P42336). The conditions noted are these: at 0.1 µM.
For test [5] the target is unchanged. The conditions noted are these: at 1 µM.
The target in test [6] is T2, Phosphatidylinositol 4,5-bisphosphate 3-kinase catalytic subunit delta isoform (Homo sapiens) (UniProt O00329).
T2 sequence (whole entry): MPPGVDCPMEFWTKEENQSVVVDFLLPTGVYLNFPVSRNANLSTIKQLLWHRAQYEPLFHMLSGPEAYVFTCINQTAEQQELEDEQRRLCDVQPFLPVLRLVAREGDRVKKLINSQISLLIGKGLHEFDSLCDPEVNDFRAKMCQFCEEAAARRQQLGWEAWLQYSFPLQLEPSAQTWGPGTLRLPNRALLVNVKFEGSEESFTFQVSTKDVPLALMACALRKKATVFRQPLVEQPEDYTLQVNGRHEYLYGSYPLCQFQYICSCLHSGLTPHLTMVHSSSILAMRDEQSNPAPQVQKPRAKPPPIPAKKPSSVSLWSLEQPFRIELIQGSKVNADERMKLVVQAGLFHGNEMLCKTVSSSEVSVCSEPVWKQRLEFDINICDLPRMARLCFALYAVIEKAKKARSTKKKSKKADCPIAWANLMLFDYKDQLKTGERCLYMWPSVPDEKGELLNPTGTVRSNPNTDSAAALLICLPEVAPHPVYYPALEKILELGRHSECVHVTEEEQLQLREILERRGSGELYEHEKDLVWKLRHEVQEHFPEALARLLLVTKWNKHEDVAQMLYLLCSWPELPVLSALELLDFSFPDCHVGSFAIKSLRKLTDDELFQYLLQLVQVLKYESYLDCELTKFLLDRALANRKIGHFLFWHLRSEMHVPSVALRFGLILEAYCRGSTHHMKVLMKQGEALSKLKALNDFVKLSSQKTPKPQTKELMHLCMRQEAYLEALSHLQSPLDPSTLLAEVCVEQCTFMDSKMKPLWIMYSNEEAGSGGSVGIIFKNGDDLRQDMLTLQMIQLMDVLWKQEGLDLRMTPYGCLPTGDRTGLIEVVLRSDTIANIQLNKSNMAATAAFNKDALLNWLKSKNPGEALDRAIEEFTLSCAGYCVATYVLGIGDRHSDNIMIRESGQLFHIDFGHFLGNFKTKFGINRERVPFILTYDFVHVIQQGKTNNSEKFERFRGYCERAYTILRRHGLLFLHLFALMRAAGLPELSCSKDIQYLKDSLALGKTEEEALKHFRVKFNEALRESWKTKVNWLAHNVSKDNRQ
The conditions noted are these: at 0.1 µM.

The target of test [7] is T2, Phosphatidylinositol 4,5-bisphosphate 3-kinase catalytic subunit delta isoform (Homo sapiens). The conditions noted are these: at 1 µM.
Test [8] has as its target Phosphatidylinositol 4-kinase beta (Homo sapiens) (UniProt Q9UBF8). The conditions noted are these: at 0.1 µM.
Test [9] shares this target. The conditions noted are these: at 1 µM.
Test [10] concerns the target Sphingosine kinase 1 (Homo sapiens) (UniProt Q9NYA1). The conditions noted are these: at 0.1 µM.
The target is the same in test [11]. The conditions noted are these: at 1 µM.
In test [12] the target is T3, Sphingosine kinase 2 (Homo sapiens) (UniProt Q9NRA0).
T3 sequence (whole entry): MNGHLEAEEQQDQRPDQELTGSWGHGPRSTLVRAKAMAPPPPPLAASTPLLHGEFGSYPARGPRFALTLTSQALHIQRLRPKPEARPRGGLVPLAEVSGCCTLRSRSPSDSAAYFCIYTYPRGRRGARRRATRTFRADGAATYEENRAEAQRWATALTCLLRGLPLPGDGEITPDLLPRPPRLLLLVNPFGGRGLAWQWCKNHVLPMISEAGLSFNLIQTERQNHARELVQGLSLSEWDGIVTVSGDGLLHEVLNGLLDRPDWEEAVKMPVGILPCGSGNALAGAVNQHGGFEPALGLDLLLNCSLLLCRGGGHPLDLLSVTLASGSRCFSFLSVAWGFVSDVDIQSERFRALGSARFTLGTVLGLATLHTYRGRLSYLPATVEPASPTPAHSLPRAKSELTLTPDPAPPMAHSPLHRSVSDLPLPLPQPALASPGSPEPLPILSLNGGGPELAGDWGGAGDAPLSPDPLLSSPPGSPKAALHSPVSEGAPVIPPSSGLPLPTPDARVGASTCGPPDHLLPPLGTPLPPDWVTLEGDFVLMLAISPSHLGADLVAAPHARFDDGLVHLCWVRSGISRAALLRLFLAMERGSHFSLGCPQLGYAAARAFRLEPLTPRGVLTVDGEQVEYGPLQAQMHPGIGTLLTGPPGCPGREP
The conditions noted are these: at 0.1 µM.

Test [13] has as its target T3, Sphingosine kinase 2 (Homo sapiens). The conditions noted are these: at 1 µM.
Test [14] deals with Casein kinase II subunit alpha (Homo sapiens) (UniProt P68400). The conditions noted are these: at 0.1 µM.
Test [15] shares this target. The conditions noted are these: at 1 µM.
Test [16] has as its target T4, Inhibitor of nuclear factor kappa-B kinase subunit alpha (Homo sapiens) (UniProt O15111).
T4 sequence (whole entry): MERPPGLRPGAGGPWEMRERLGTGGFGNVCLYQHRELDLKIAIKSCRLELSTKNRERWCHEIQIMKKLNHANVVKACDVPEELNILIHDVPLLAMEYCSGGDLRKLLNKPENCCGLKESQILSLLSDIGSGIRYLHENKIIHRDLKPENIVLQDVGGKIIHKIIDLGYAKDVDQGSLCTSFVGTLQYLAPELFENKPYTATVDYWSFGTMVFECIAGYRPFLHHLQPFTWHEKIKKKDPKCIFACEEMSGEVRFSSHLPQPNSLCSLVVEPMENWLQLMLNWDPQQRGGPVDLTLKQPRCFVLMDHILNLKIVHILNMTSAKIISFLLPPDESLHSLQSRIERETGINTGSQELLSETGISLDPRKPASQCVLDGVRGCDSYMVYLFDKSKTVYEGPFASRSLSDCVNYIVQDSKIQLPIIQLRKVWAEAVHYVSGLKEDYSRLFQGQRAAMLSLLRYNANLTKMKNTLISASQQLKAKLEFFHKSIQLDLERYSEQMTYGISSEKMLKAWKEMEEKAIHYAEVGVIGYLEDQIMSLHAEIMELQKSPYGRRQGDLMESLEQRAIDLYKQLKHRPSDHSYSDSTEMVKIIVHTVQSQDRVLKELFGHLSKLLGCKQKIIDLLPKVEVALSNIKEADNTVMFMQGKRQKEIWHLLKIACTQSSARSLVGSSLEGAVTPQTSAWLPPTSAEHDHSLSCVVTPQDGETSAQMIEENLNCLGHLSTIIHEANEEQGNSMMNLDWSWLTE
The conditions noted are these: at 0.1 µM.

For test [17], the target named is T4, Inhibitor of nuclear factor kappa-B kinase subunit alpha (Homo sapiens). The conditions noted are these: at 1 µM.
Test [18] has as its target T5, Inhibitor of nuclear factor kappa-B kinase subunit beta (Homo sapiens) (UniProt O14920).
T5 sequence (whole entry): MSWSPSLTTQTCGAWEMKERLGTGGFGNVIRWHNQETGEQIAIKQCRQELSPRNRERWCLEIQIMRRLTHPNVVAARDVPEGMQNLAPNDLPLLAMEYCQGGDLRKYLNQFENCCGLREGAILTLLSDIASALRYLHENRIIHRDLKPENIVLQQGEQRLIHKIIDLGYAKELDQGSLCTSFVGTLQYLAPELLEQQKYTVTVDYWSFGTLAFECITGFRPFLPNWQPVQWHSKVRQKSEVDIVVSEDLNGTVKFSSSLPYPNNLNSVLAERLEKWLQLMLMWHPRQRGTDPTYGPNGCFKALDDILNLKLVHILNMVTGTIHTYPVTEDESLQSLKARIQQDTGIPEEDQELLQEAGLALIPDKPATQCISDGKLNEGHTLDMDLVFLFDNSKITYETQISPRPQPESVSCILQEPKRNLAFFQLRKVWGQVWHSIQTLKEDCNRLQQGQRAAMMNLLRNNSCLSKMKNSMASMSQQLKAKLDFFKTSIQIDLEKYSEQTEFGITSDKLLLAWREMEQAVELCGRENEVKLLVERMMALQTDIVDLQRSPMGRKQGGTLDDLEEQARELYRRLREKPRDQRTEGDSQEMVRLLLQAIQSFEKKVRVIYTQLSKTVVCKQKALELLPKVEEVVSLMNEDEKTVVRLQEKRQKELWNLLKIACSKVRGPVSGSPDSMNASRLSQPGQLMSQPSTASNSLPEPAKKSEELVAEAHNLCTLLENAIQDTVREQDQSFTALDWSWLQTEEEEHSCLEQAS
The conditions noted are these: at 0.1 µM.

The target of test [19] is T5, Inhibitor of nuclear factor kappa-B kinase subunit beta (Homo sapiens). The conditions noted are these: at 1 µM.
Test [20] deals with T6, Inhibitor of nuclear factor kappa-B kinase subunit epsilon (Homo sapiens) (UniProt Q14164).
T6 sequence (whole entry): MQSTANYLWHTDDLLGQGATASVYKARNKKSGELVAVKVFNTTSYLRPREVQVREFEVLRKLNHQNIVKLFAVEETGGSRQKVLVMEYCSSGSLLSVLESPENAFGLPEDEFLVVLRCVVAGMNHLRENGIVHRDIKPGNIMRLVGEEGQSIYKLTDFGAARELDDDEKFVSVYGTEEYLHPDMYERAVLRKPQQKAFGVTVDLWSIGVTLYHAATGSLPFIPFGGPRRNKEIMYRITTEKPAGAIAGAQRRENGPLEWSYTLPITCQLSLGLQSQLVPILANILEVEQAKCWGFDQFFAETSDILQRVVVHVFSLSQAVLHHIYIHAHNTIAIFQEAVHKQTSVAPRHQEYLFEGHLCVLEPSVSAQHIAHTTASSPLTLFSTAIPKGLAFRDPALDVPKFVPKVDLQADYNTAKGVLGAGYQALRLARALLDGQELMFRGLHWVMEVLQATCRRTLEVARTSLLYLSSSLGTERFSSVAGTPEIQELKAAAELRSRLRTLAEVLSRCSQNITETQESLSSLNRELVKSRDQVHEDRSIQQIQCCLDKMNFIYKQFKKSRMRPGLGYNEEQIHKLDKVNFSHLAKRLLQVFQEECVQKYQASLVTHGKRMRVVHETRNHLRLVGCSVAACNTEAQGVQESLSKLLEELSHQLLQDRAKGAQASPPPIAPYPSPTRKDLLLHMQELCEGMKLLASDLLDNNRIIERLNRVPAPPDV
The conditions noted are these: at 0.1 µM.

SRSF protein kinase 1 (Homo sapiens), sequence (Q96SB4 whole entry): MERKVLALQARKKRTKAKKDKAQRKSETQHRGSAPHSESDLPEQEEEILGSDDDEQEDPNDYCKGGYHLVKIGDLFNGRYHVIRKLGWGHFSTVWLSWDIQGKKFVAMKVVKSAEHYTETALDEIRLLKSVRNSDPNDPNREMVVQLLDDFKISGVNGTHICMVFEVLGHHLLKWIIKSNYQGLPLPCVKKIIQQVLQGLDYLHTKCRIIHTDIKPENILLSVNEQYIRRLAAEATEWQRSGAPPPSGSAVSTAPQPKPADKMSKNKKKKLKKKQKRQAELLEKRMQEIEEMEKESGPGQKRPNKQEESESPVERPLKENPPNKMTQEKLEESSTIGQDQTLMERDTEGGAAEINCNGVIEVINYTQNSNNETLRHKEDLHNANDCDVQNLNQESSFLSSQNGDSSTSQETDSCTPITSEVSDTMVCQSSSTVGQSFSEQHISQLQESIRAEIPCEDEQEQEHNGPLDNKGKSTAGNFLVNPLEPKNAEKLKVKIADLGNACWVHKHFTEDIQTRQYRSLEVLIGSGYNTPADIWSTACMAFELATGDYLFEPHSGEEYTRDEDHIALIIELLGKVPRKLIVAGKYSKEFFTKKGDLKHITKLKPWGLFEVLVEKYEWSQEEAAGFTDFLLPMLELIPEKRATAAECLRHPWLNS
Phosphatidylinositol 4-kinase beta (Homo sapiens), sequence (Q9UBF8 2-816 limits assumed): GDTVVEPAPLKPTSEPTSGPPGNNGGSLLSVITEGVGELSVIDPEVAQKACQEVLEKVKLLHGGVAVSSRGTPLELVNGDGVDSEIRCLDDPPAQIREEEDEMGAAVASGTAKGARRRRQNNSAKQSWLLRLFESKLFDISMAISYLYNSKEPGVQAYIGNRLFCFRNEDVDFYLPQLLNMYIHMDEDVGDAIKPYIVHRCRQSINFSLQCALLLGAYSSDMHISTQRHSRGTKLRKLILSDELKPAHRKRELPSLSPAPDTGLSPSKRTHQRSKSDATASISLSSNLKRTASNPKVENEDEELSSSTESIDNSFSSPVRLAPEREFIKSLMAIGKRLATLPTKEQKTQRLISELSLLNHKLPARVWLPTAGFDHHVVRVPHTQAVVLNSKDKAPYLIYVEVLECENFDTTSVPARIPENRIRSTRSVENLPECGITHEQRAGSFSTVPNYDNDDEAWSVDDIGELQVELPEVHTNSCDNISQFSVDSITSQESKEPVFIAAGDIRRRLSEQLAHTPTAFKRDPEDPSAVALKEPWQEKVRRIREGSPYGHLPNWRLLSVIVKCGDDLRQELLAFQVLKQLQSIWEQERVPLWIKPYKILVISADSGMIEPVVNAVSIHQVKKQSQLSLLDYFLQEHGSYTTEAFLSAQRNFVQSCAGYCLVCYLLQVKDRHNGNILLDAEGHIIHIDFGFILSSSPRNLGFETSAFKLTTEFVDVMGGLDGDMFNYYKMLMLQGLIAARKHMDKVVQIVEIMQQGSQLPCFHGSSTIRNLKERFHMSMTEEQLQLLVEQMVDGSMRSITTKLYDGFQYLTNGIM
Phosphatidylinositol 4,5-bisphosphate 3-kinase catalytic subunit alpha isoform (Homo sapiens), sequence (P42336 whole entry, canonical isoform): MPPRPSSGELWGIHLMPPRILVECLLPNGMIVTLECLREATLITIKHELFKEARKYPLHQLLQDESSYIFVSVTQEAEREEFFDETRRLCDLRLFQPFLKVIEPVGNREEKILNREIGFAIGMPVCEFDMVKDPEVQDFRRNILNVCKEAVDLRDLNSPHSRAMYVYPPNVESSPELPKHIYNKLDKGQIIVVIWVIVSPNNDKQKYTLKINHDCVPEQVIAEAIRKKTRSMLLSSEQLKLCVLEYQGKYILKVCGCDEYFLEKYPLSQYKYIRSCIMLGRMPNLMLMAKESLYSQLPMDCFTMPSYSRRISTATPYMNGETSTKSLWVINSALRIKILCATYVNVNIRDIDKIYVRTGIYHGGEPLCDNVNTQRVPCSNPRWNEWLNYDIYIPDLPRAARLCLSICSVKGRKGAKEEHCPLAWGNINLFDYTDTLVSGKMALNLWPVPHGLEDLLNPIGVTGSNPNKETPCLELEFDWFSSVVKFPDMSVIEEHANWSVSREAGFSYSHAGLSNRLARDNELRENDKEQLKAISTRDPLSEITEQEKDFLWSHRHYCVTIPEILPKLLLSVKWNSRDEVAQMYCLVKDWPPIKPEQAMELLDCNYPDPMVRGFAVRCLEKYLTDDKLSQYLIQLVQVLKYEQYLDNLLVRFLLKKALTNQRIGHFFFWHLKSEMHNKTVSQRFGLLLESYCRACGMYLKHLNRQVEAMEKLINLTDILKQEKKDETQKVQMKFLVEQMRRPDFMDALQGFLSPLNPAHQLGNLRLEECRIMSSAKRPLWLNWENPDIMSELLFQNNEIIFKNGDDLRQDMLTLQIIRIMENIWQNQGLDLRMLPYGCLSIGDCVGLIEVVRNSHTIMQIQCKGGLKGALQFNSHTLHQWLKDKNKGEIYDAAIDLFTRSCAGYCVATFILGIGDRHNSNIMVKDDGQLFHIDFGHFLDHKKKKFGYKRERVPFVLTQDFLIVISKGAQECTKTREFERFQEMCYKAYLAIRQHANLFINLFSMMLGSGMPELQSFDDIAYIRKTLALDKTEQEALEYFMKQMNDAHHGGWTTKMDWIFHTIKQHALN
Sphingosine kinase 1 (Homo sapiens), sequence (Q9NYA1 whole entry): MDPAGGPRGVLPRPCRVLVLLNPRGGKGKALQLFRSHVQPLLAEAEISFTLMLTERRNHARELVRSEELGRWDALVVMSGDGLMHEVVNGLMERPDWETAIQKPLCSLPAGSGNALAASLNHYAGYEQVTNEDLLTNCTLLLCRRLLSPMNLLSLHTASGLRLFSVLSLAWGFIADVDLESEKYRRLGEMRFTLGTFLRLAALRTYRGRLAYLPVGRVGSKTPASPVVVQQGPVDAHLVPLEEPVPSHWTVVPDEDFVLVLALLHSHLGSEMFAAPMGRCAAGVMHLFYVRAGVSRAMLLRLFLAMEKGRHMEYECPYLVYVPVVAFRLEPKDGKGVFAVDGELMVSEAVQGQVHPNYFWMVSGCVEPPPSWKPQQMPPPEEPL
Casein kinase II subunit alpha (Homo sapiens), sequence (P68400 whole entry, looked up): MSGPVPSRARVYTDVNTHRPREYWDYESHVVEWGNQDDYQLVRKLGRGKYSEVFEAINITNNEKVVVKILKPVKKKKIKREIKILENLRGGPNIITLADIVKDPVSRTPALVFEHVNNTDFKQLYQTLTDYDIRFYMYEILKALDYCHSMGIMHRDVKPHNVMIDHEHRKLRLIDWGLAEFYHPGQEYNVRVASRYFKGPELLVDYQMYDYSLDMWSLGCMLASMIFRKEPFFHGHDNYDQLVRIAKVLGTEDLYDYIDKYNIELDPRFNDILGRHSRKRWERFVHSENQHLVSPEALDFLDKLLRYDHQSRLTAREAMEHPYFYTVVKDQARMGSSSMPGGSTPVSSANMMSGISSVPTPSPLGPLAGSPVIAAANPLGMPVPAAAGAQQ

As for `CCS(=O)(=O)c1ccc(OC)c(Nc2ncc(-c3cccc(-c4ccccc4F)c3)o2)c1`, the inhibition was 0.18% in test [1]; 0.1% in test [2]; 2.33% in test [3]; 1.85% in [4]; 2.73% in [5]; 2.24% in test [6]. Further, the inhibition in test [7] is 5.89%; in test [8] it was -1.01%; in test [9] it was -4.05%; in test [10], 4.17%; in test [11] it was 0.74%; in test [12], 0.06%. The inhibition in test [13] is -2.48%; in test [14], 1.79%; in test [15], 4.95%; in test [16], 3.18%; in [17], 3.18%; in test [18], 0.01%. Moreover, the inhibition was -1.42% in test [19] and -1.02% in test [20].
As to `CCC(=O)Nc1ccc(C)c(-c2ccc(C(=O)NCC3CC3)cc2)c1`, the inhibition was 4.44% in test [1]; -3.31% in test [2]; -2.74% in [3]; 2.7% in [4]; 0.64% in test [5]; 0.57% in test [6]. The inhibition in test [7] was -0.59%; in test [8], -0.74%; in test [9] it was -0.15%; in test [10] it was -3.42%; in test [11] it was 0.8%; in test [12] it was -0.3%. Moreover, the inhibition in [13] was 0.9%; in test [15], 2.11%; in [16] it was 10.5%; in test [17], 7.65%; in test [18], 5.07%; in test [19] it was 5.57%. In addition, the inhibition in test [20] was found to be 9.75%.
In the case of `NC(=O)c1cc(-c2ccncc2)cc(-c2ccccc2)c1N`, the inhibition in [1] is 3.34%; in [2], -1.6%; in test [3], -0.84%; in [4] it was 4.53%; in test [5], 6.5%; in test [6], 3.68%. For the same compound, the inhibition was 5.3% in [7]; 0.64% in test [8]; 3.86% in test [9]; -0.86% in test [10]; 1.79% in [11]; -0.11% in test [12]. Also, the inhibition in [13] was -1.58%; in test [14], 2.36%; in test [15] it was 2.75%; in test [18] it was 9.18%; in test [19], 27.5%; in test [20], 6.3%.
